Screening results as filed in PubChem BioAssay.
SKKanGAS inh: inhibitors of SKKanGAS S. pyogenes growth in kanamycin (SK-promoter or general growth effect); inhibition, % at 7.5 µM; BacTiter-Glo, 6 h; actives 1.3% (n = 300,000); AID 1662;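 active = mean replicate score, as percent of positive control median, at least 50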;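 also: strain carries kanamycin resistance gene driven by streptokinase promoter and grows in 40 µg/ml kanamycin; loss of luminescence reflects streptokinase promoter inhibition or plain growth inhibition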
PfHsp90 set2: reduces growth (ATP signal) of yeast expressing P. falciparum Hsp90; S. cerevisiae expressing PfHsp90, BacTiter-Glo ATP, 48 h; yeast lacking PDR1 and PDR3 efflux regulators; inhibition, % at 9.4 µM; actives 0.32% (n = 310,000); AID 504621;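 active = every replicate shows inhibition above about 80%, whatever the replicate mean, limit read from the data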
tim10-1 inh: growth inhibitors of tim10-1 mutant yeast; S. cerevisiae tim10-1 ts strain growth, BacTiter-Glo, 24 h; inhibition, % at 20 µM; actives 2.2% (n = 330,000);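 active = inhibition of at least 40%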;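 also: mutant grown at 25 °C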
tim23-1 inh: inhibits growth of tim23-1 mutant yeast; S. cerevisiae tim23-1 growth, BacTiter-Glo luminescence, 24 h; inhibition, % at 20 µM; actives 1.3% (n = 330,000); AID 463212;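 active = growth inhibition of the mutant yeast at or above 50%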;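 also: temperature-sensitive mutant grown at 25 °C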
TIM10 inh: inhibits growth of TIM10 yeast strain; S. cerevisiae TIM10 strain growth, BacTiter-Glo luminescence, 24 h; inhibition, % at 10 µM; actives 1.4% (n = 330,000);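 active = inhibition of 40% or more at the single tested concentration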;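 also: wild-type TIM10 isogenic control strain grown at permissive 25 °C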
V-ATPase pH: yeast V-ATPase proton transport regulation by pHLuorin; S. cerevisiae, pHLuorin cytosolic pH fluorescence; response, % at 10 µM; actives 0.37% (n = 350,000); AID 504577; in the data active = response mostly above about 7.3%, no sharp cut-off; inactive = mostly below about 5.4%; also: actives read high
Large screens that a line does not name were inactive. Most compounds without a hit are left out; they make up all but 4.6% or so of the library.

CCOC(=O)c1c(-c2ccc(C)o2)csc1NC(=O)COC(=O)c1ccc(NC(N)=O)cc1	SKKanGAS inh 68
C=C(CC1([C@@H](NP(=O)(c2ccccc2)c2ccccc2)[C@H]2C[C@@H]2CCCC)CC1)c1ccccc1	SKKanGAS inh 77
O=C(O)c1ccc(N2C(=O)/C(=C/c3ccc(-c4ccc([N+](=O)[O-])cc4)o3)C=C2c2ccccc2)cc1	SKKanGAS inh 104
COc1ccc(-c2cc(C(=O)N3CCN(S(=O)(=O)c4ccc(C)cc4)CC3)[nH]n2)cc1	none
O=C(Nc1ccc2oc(=O)ccc2c1)c1cccnc1Cl	none
O=C(Nc1cc(C(F)(F)F)ccc1N1CCOCC1)C1=COCCO1	none
O=C(O)/C=C/c1cn(-c2ccccc2)nc1-c1cc2ccccc2o1	PfHsp90 set2 90
Cc1oc2c(c(=O)c1C)C(=O)CC(c1ccccc1)C2 (stereo not drawn)	none (no result: PfHsp90 set2)
Cc1ccc2[nH]c(O)c(N=NC(=O)c3ccc(NS(=O)(=O)c4cccs4)cc3)c2c1	SKKanGAS inh 76
Cc1ccc(/C=C2/Sc3ccc(C(=O)NCCN4CCOCC4)cc3NC2=O)cc1	none
CCCc1n(CC)c2ccccc2[n+]1CC(O)COC1CCCCC1 (stereo not drawn)	none
CC(C)Cn1c(/C=N/Nc2nc3ccccc3[nH]2)nc2ccccc21	SKKanGAS inh 97 (no result: tim10-1 inh, tim23-1 inh, TIM10 inh)
Cc1ccc(S(=O)(=O)N(C)C)cc1NC(=O)COC(=O)c1ccc2ccccc2n1	none (no result: SKKanGAS inh)
COc1ccc(C2CC(c3ccccc3)=NN2C(=O)c2cccs2)cc1 (stereo not drawn)	SKKanGAS inh 59.4
C/C(=N\NC(=O)C1CCCC1)c1ccc(Cl)cc1	none (no result: SKKanGAS inh)
Cc1ccc(C(=O)ONC(=O)c2ccc(Cl)cc2)cc1[N+](=O)[O-]	PfHsp90 set2 108
COc1ccc2[nH]c(=O)c(CN(C(C)=O)c3cc(C)ccc3C)cc2c1	none (no result: SKKanGAS inh, PfHsp90 set2, tim10-1 inh, tim23-1 inh, TIM10 inh)
COc1ccc(C2/C=C\CN(Cc3ccc(N(C)C)cc3)CC(=O)N2Cc2ccc(F)cc2)cc1 (stereo not drawn)	none
O=C(O)c1cc(O)ccc1NC(=O)c1cccc2ccccc12	none
CCc1sc(N(C(=O)Cc2ccccc2)c2cccc(F)c2)nc1-c1ccc(C)cc1	SKKanGAS inh 59
O=[N+]([O-])c1cc(Cl)cc(/C=N/NC(=S)Nc2ccc(S(=O)(=O)N3CCOCC3)cc2)c1O	SKKanGAS inh 93.8
O=[N+]([O-])c1ccccc1Oc1ccc(S(=O)(=O)N2CCOCC2)cc1	none (no result: SKKanGAS inh)
N#Cc1ccc(C(=O)Nc2nc(SCc3ccc(Cl)cc3)n[nH]2)cc1	SKKanGAS inh 87
COCCn1c(SCC(=O)Nc2ccc(F)cc2)nc2c([nH]c3ccccc32)c1=O	SKKanGAS inh 50.8
Nc1sc(-c2ccccc2)cc1C(=O)N/N=C/c1ccc(Cl)cc1	SKKanGAS inh 95
COc1ccccc1OCCCCCc1c(C)n[nH]c1C	SKKanGAS inh 66.4
CC(OC(=O)c1ccc(NC(=O)CC#N)cc1)C(=O)NC(c1ccccc1)c1ccccc1 (stereo not drawn)	none (no result: SKKanGAS inh)
O=C(NC(=S)N1CCN(c2nc(-c3ccccc3)cs2)CC1)c1cncc(Br)c1	SKKanGAS inh 76.9
COc1ccc(S(=O)(=O)N2CCC(O)(c3ccc(Cl)cc3)CC2)cc1OC	V-ATPase pH 17.1
Oc1ccc(Cl)cc1Sc1cc(Cl)ccc1O	PfHsp90 set2 102 (no result: SKKanGAS inh, tim10-1 inh, tim23-1 inh, TIM10 inh)
O=C(CN1C(=O)COc2ccccc2C1=O)c1ccc2c(c1)OCCO2	none
CC(C)(Oc1ccc(Cl)cc1)C(=O)NC1=NN(c2ccccc2)C(=O)C1	SKKanGAS inh 94.5
O=C(CCC(=O)c1cccs1)NCc1ccccc1Cl	none (no result: SKKanGAS inh, PfHsp90 set2)
CC(C)c1c(C(=O)N/N=C/c2ccc(OCc3ccc(F)cc3)cc2)nnn1-c1nonc1N	none
CCCCC[n+]1ccn(C2=C([O-])c3ccccc3C(=O)/C2=N\S(=O)(=O)c2ccc(Br)cc2)c1	SKKanGAS inh 97.1
CCC(=O)NC(c1cccs1)c1ccc2cccnc2c1O (stereo not drawn)	PfHsp90 set2 114
CCCC(=O)Nc1sc(C)c(-c2ccc(C(C)CC)cc2)c1C#N (stereo not drawn)	V-ATPase pH 16
Cc1cc(NCc2ccccn2)n2nc(C)c(-c3ccccc3)c2n1	none
FC(F)(F)c1cnc(COc2ccc(Cl)cc2Cl)c(Cl)c1	none
CCOc1ccccc1Nc1ncnc2c1cnn2-c1ccccc1	none
